Screening results: PubChem, several laboratories
Hits are enriched below; roughly 1.6% of the tested compounds scored in any of these assays.
SIRT5 block: SIRT5 desuccinylase inhibitors, primary screen, biochemical, fluorescence imaging, single point, set 5; Purified SirT5, succinyl-peptide AMC, trypsin-coupled fluorescence; inhibition, % at 15 µM; AID 652115, 2013; 1.1% of 330,000 active; in the data active means inhibition above about 15%
NSD2 HMT inh: NSD2 histone methyltransferase inhibitors, primary screen, biochemical, AlphaScreen, single concentration, set 2; Histone-lysine N-methyltransferase NSD2 (Homo sapiens), O96028; NSD2 peptide methylation, 120 min; inhibition, % at 12.5 µM; 0.54% of 310,000 active; AID 743445, 2014; in the data active means inhibition above about 50%
CASP6 VEID inh: human caspase-6 inhibitors, primary screen, biochemical, VEID-R110 fluorescence, single point, set 2 | inhibition, % at 12.5 µM | purified caspase-6, Z-VEID-R110 cleavage fluorescence | AID 686996, 2013 | 0.53% of 350,000 active | P55212;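 active means mean inhibition across replicates at least about 35%, with every replicate also reaching that limit, limit read from the data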;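 further: 0% = median of neutral control wells and 100% = no fluorescence left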
UBC9 SUMO inh: inhibitors of in vitro SUMOylation cascade, primary screen, biochemical, HTRF, uHTS; HTRF SUMOylation assay, SAE1/SAE2 + UBC9; 0.36% of 290,000 active; SUMO-conjugating enzyme UBC9 (Homo sapiens), P63279; inhibition, % at 35 µM; in the data active means inhibition above about 50%, passing the limit was not always enough
* = called active by the depositor; ? = inconclusive; · = not tested or not shown; ! = not active in a repeat.

SMILES	SIRT5 block	NSD2 HMT inh	CASP6 VEID inh	UBC9 SUMO inh
Cc1cc([N+](=O)[O-])nn1CCCC(=O)NC(C)c1ccccc1 (configuration not stated)	38*	-3	0	-9
CN1C[C@H](O)COC[C@@H]2O[C@@H](CC(=O)NC3CCC3)CC[C@H]21	0	·	2	·
COc1ccc(S(=O)(=O)N(C)C[C@@H]2OCCCC[C@@H](C)Oc3ccc(NS(=O)(=O)c4ccc(Cl)cc4)cc3C(=O)N([C@H](C)CO)C[C@@H]2C)cc1	16*	·	0	·
C[C@H]1CCCCO[C@H](CN(C)Cc2ccc(Cl)c(Cl)c2)[C@@H](C)CN([C@@H](C)CO)C(=O)c2cc(NS(=O)(=O)c3ccc(F)cc3)ccc2O1	15*	·	2	·
COc1ccc(-c2nnc(SCC(=O)NCC3CCCO3)n2C)cc1 (configuration not stated)	-4	12	7	7
CNC[C@@H]1Oc2ccc(NC(=O)c3ccncc3)cc2CC(=O)N([C@H](C)CO)C[C@@H]1C	6	·	-1	·
CC(C)NC(=O)Nc1ccc2c(c1)CC(=O)N([C@@H](C)CO)C[C@@H](C)[C@H](CN(C)C(=O)NC1CCCCC1)O2	0	·	1	·
CCC(=O)N1CC[C@@H]2[C@H](CO)Nc3ccc(C#Cc4ccc(OC)cc4)cc3[C@@H]21	17*	·	-5	·
O=C(N/N=C/c1c[nH]c2ccccc12)c1ccccc1	100*	1	0	9
COc1ccccc1/C=C1/SC(=O)N(CCC(=O)Nc2ccc(S(=O)(=O)Nc3nccs3)cc2)C1=O	7	2	0	59*
O=C(C[C@H]1CC[C@@H]2[C@H](COC[C@@H](O)CN2C(=O)Nc2cc(Cl)cc(Cl)c2)O1)NCC1CCCCC1	4	·	1	·
C[C@H](CO)N1C[C@H](C)[C@@H](CN(C)C(=O)c2ccc(F)cc2)OCc2ccccc2-c2ccccc2C1=O	6	·	1	·
C[C@H]1CN([C@@H](C)CO)S(=O)(=O)c2ccc(-c3cccnc3)cc2O[C@@H]1CN(C)Cc1ccncc1	-2	·	-1	·
C/C(=N\NC(=O)CNc1cccc2ccccc12)c1ccccc1	-4	2	8	80*
COc1ccc(C(=O)N2CCOCC2)cc1S(=O)(=O)N(C)Cc1ccccc1	·	-4	·	·
COc1ccc(Br)cc1/C=c1\sc2nc(-c3ccco3)nn2c1=O	·	7	·	52*
O=C(O)c1cccc(-n2cccc2/C=C/[N+](=O)[O-])c1	15*	·	65*	20
CCCNC(=O)N(C)C[C@H]1Oc2ncc(-c3ccc(F)cc3)cc2C(=O)N([C@@H](C)CO)C[C@@H]1C	-1	·	0	·
CN1CCOc2cc(S(=O)(=O)Nc3ccc(F)cc3)ccc21	·	4	·	14
C[C@H](CO)N1C[C@H](C)[C@H](CN(C)C)Oc2cc(C#CCC3CCCC3)ccc2S1(=O)=O	-4	·	2	·
Cc1noc(C)c1S(=O)(=O)N(C)C[C@@H]1OCCCC[C@@H](C)Oc2ccc(NC(=O)Nc3cccc4ccccc34)cc2C(=O)N([C@H](C)CO)C[C@@H]1C	20*	·	1	·
C/C=C/c1ccc2c(c1)O[C@H](CN(C)C(=O)NC1CCCC1)[C@H](C)CN([C@H](C)CO)S2(=O)=O	16*!	·	2	·
O=c1c2ccccc2nc2c3ccccc3c(NCc3ccccn3)nn12	112*	-1	1	20
O=C(C[C@@H]1C=C[C@@H](NC(=O)Nc2ccccc2F)[C@H](CO)O1)NCc1ccc(F)cc1	-1	·	-2	·
COc1cc(C(=O)N/N=C/c2cc([N+](=O)[O-])cs2)cc(OC)c1OC	·	-4	·	68*
SMILES	SIRT5 block	NSD2 HMT inh	CASP6 VEID inh	UBC9 SUMO inh
O=C(C[C@@H]1CC[C@H]2[C@@H](COC[C@@H](O)CN2Cc2ccncc2)O1)NCc1ccncc1	19*	·	-1	·
CC1CCCCC1NC(=O)c1cc2c(=O)n3ccccc3nc2n1C (configuration not stated)	-74	-8	4	58*
O=C1/C(=C/c2ccc(Br)cc2)Oc2cc(O)ccc21	-1	-5	3	?
Clc1ccccc1-c1nc(/C=N/N2CCOCC2)c2ccccn12	1	7	5	9
CN1CCN(C(=O)C[C@H]2CC[C@H]3[C@@H](COC[C@@H](O)CN3C(=O)Nc3ccc(Cl)cc3)O2)CC1	-5	·	-1	·
COc1ccc(NC(=O)NC2CCCCCCC2)c(OC)c1	·	0	·	-9
Cc1ccc(S(=O)(=O)Nc2ccccc2C(=O)NCC2CCCO2)cc1 (configuration not stated)	-1	-1	3	15
CCN(CC)C(=N)/C(C#N)=N/Nc1ccccc1	17*	6	-2	18
CC1CCCCC1NS(=O)(=O)c1ccc(S(=O)(=O)N2CCN(CCC#N)CC2)cc1 (configuration not stated)	·	·	45*	-2
Cc1ccc(NC(=O)c2cc(C)n(-c3ccccc3)c2C)cc1	0	2	-5	4
C[C@@H]1CN([C@H](C)CO)C(=O)c2cc(NS(=O)(=O)c3cn(C)cn3)ccc2O[C@@H]1CN(C)Cc1ccc(C(F)(F)F)cc1	1	·	0	·
COc1ccc2oc(C(=O)N3CCN(C(=O)c4ccco4)CC3)c(C)c2c1	-1	1	0	·
OCCOCCn1c(C(CO)Nc2nc(-c3ccccc3Br)cs2)nc2ccccc21 (configuration not stated)	23*	·	4	·
CCN(CC)c1ccc(/C=C/c2ccc3ccc(OC)cc3[n+]2CC)cc1	0	76*	2	-29
Cc1cc(NC(=O)CSc2nnc3ccc(-c4ccccc4)nn23)no1	26*	-2	-3	·
COc1cc(/C=C2\C(=N)N3N=C(S(C)(=O)=O)SC3=NC2=O)cc(OC)c1OCCOc1ccc(C)cc1	20*	39	31	12
CCNC(=O)C[C@@H]1CC[C@@H]2[C@H](COc3ccc(NC(=O)c4ccc(C(F)(F)F)cc4)cc3C(=O)N2C)O1	-3	·	3	·
